Source: PubChem
Shown are actives, neighbours in structure and some others; about 4.1% of the full set was active somewhere.
DAX1 inh-1: blocks DAX1 repression of SF-1 activated StAR promoter; HEK293T StAR-luciferase reporter, SF-1/DAX-1 repression relief; inhibition, % at 6.8 µM; 370,000 compounds, 1.1% hits;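 active = inhibition above the mean over all tested compounds plus 3 SD, cut at about 3.6% in these data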;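 note: 0% = DAX-1 cells with DMSO and 100% = cells lacking DAX-1 with DMSO; higher inhibition means more luminescence from relief of DAX-1 repression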
hcDAF-12 act: activators of H. contortus DAF-12 nuclear receptor | activation, % at 6.8 µM | HEK293 hcDAF-12 lit1-tk-luc reporter, luminescence; 0% DMSO, 100% Δ7-dafachronic acid | 370,000 compounds, 1.4% hits;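 active = activation above the mean of all tested compounds plus 3 SD, cut at about 5.5% in these data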;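 note: 100% = response to 3 µM Δ7-dafachronic acid high control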
ssDAF12 agonist: S. stercoralis DAF-12 activation, primary screen; HEK293 ssDAF-12/GRIP1 lit1-tk-luc reporter, luminescence; % of 3 µM dafachronic acid response; activation, % at 6.8 µM; 370,000 compounds, 1% hits; AID 652126;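 active = activation above the mean over all tested compounds plus 3 SD, cut at about 0.9% in these data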;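 note: 0% = DMSO-only wells and 100% = 3 µM delta7-dafachronic acid wells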
DAX1 inh-2: NR0B1 (DAX1) inhibition; P51843; HEK293 Gal4-DAX1 luciferase reporter, luminescence; inhibition, % at 6.75 µM; 340,000 compounds, 0.99% hits; AID 504766;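 active = inhibition above the mean over all tested compounds plus 3 SD, cut at about 4.2% in these data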;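 note: 0% = DAX1-transfected cells with DMSO and 100% = empty-vector control cells with DMSO; inhibition shows as a rise in luminescence from relieved DAX1 repression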
Target sequence (P51843 207-470 limits assumed): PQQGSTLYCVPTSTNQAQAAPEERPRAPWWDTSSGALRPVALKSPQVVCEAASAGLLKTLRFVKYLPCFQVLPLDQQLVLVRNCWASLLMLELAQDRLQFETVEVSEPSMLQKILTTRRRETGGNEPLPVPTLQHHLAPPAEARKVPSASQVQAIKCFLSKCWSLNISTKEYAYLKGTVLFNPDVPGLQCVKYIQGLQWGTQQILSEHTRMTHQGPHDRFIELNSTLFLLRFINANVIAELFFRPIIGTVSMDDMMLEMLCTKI
hgDAF-12 ag: agonists of H. glycines DAF-12 nuclear receptor. HEK293 GAL4-hgDAF12 UAS-luciferase reporter, agonist luminescence; normalized to butyrate control. activation, % at 6.8 µM. 370,000 compounds, 1.8% hits;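 active = activation above a cutoff set at the mean of all screened compounds plus 3 SD, cut at about 10% in these data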;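 note: 0% = DMSO wells and 100% = sodium butyrate wells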
* hit, by the source's call; / = no result given.

SMILES	DAX1 inh-1	hcDAF-12 act	ssDAF12 agonist	DAX1 inh-2	hgDAF-12 ag
O=C1Nc2ccccc2C12OCCO2	0	0	-2	2	0
CCCCNC(=O)C[C@@H]1C(=O)N(CCc2ccc(Cl)cc2)C2=CCCCC[C@]21C(=O)OC	-1	0	-1	/	-1
CC(=O)N1CCN(C(=S)NC(=O)c2ccc(S(=O)(=O)N3CCOCC3)cc2)CC1	-1	-4	-1	4.7*	1
COc1ccc(Cc2c(-c3ccccc3)nc3ccc(C)cn23)c(C)c1	3.9*	2	1.5*	/	14*
Cc1[nH]c2ccccc2c1/C=N/NC(=O)c1ccccc1	0	0	-1	4.5*	6
CCCCNC(=O)C[C@H]1C[C@@]2(C(=O)OC)C(=C[C@H](COCc3ccccc3)O[C@@H]2C)N(Cc2ccc3c(c2)OCO3)C1=O	-1	-1	-2	/	1
COC(=O)C/C=C/[C@H](C)[C@@H](NC(=O)C(F)(F)F)c1ccccc1Br	0	-2	-1	/	0
O=C1C=C(N2CCOCC2)C2(CCCCC2)O1	-1	0	0	5.2*	4
COC(=O)c1cc(-c2ccccc2)c(=O)n2c1CCC2	0	-1	-1	/	1
CC(C)(C)C(=O)NCCN1C(=O)S/C(=C\c2ccc([N+](=O)[O-])cc2)C1=O	-1	-2	-1	-1	12*
O=C(NNC(=O)c1cc(-c2ccncc2)nc2ccccc12)c1cccc(Cl)c1	1	3	2.6*	-1	3
Cc1ccc2nc(-c3ccc(SCC(=O)O)nc3)[nH]c2c1	1	1	0	-1	6
COc1ccc(CNC(=O)CN2C(=O)c3ccc([N+](=O)[O-])cc3C2=O)cc1	-1	2	0	1	1
CN(C)c1ccc(/C=C2/NC(=O)NC2=O)cc1	1	3	-1	1	11*
CC(=O)Nc1sc2c(c1-c1nc3ccccc3s1)CCOC2	/	-1	-2	/	4
CC(C)N1CCc2c(sc(NC(=S)NC(=O)c3ccccc3)c2C#N)C1	1	8.3*	-2	2	4
C=CCOc1ccc2c3c(c(=O)oc2c1)CCCC3	-1	-1	-1	4.3*	1
CCCCNC(=O)C1c2ccccc2OCC(=O)N1Cc1ccc2c(c1)OCO2 (stereo unspecified)	-2	3	-1	/	-4
COc1ccc(C(=O)COC(=O)c2ccccc2O)c(OC)c1	3.9*	2	0	1	12*
Cc1cccc(CCNC(=O)c2cc3ccccn3n2)c1	1	-2	-1	/	6
COC(=O)[C@]12C[C@H](CC(=O)N3CCCC3)C(=O)N(Cc3ccco3)C1=C[C@H](COCc1ccccc1)O[C@@H]2C	-1	0	-1	/	1
CCNS(=O)(=O)c1cc(OC)c(Cl)cc1OC	0	0	0	-1	-2
O=C(c1cc2ccccc2oc1=O)N(Cc1ccco1)C1CCS(=O)(=O)C1 (stereo unspecified)	1	5	0	1	13*
CCCCNc1nc2cccnc2s1	0	0	-1	6.3*	5
CNc1cncc(-c2ccc(OC)c(OC)c2)n1	1	-1	3.4*	/	11*
SMILES	DAX1 inh-1	hcDAF-12 act	ssDAF12 agonist	DAX1 inh-2	hgDAF-12 ag
COc1cc(NC(=O)Nc2nc(C(N)C3CCCCC3)cs2)cc(OC)c1OC (stereo unspecified)	0	0	-2	/	-1
O=c1cc(N2CCc3ccccc32)[nH]c(=O)n1Cc1ccc(F)cc1	0	5.8*	0	0	0
CCc1nnc(NC(=S)Nc2ccccc2)s1	2	4	0	0	12*
O=C(NCc1ccc2c(c1)OCO2)c1ccc2c(=O)n(C3CCCC3)c(=O)[nH]c2c1	0	0	-1	4.9*	2
CNc1snc(C)c1C(=O)OC(C)C(=O)Nc1cccc(OC)c1 (stereo unspecified)	-3	-3	-2	0	-1
CCC(C)(C)NC(=O)CN(Cc1cccs1)C(=O)CNS(=O)(=O)c1ccc(C)cc1	-1	0	-1	6.4*	0
Cc1nc(N[C@@H](Cc2c[nH]c3ccccc23)C(=O)O)c2oc3ccccc3c2n1	0	5.9*	1	/	4
Cc1nn(C)c(C(=O)N/N=C/c2ccc(Br)cc2)c1Cl	0	-2	-1	0	4
CCOC(=O)C(c1ccccc1)C(Nc1ccc(Cl)c(Cl)c1)c1ccccn1 (stereo unspecified)	0	1	1.0*	/	0
CC(C)CC(N)c1csc(Nc2ncccn2)n1 (stereo unspecified)	-3	-2	-1	/	2
Cc1cc(C)cc(NC(=O)CSc2nnc(CN3CCOCC3)n2C)c1	-1	-2	-1	4.4*	3
COc1ccccc1C(=O)NC(=Nc1nc2ccccc2o1)NC(=O)c1ccccc1OC	1	5.9*	0	-2	1
C=CCN1[C@H](C#N)[C@@H](c2ccc(Br)cc2)[C@H]1CO	1	0	-1	/	-3
CC1(c2nnnn2Cc2ccccc2)CCC(=O)N1Cc1cccs1 (stereo unspecified)	0	-1	-1	/	-1
c1ccc2sc(-c3ccncc3)nc2c1	1	0	-1	1	5
O=C(c1cccs1)N1CCC(c2ccccc2)C1 (stereo unspecified)	1	2	0	1	12*
O=C(Cc1cccs1)NCCc1ccc(Cl)cc1	0	-3	-1	1	0
CC(C)(C)c1ccc(C(=O)Nc2cccc(S(=O)(=O)NC3=NCCC3)c2)cc1	4.0*	3	-1	0	8
CN(C)C(=O)c1c(NC(=O)c2ccco2)sc2c1CCCCC2	0	-2	-1	0	1
CCN(CC)CCCn1c2c(c(SCC(=O)Nc3cccc4ccccc34)nc1=O)CCC2	3.8*	3	0	-1	-1
O=C(NCC(=O)N1CCCCCCC1)c1ccc(Br)o1	1	1	-1	6.0*	2
CCc1cccc2c1NC(=O)C21OCCO1	0	3	1.2*	2	4
CC(NC1CCN(Cc2ccccc2)CC1)c1ccc(F)cc1 (stereo unspecified)	-1	-2	1.1*	0	-2
CCCCn1c(N)c(N(CC)C(=O)C2=COCCO2)c(=O)[nH]c1=O	3.9*	0	0	1	2
CC(CNC(=O)COC(=O)c1cccnc1Cl)c1ccccc1 (stereo unspecified)	3	1	1.2*	-1	5
